Only some compounds are listed: those with a hit (about 3.5% of all), similar ones and a draw of the others.
GPR151 activ – activators of human GPR151; Q8TDV0; PathHunter beta-arrestin GPR151 cells, luminescence; activation, % at 11.2 µM; 650,000 compounds, 1% hits; AID 1508602; in the data active = activation above about 4.9%;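 also: 0% = median of compound wells and 100% = cells with positive control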
TEAD-YAP block – TEAD-YAP interaction inhibition | HEK-TIYL cells, TEAD-Gal4/YAP UAS-luciferase luminescence | inhibition, % at 9.12 µM | 640,000 compounds, 1.4% hits; in the data active = inhibition above about 32%;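 also: 0% = median of test compound wells and 100% = reference inhibitor wells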
FBW7 activator – activators of human E3 ligase FBW7; AID 1259310; 650,000 compounds, 0.13% hits; normalized activity (activation), % at 26.1 µM; AlphaScreen FBW7–phospho-cyclin E peptide binding, activator screen; Q969H0; in the data active = normalized activity above about 1.9%;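 also: purified mutant Fbw7 with reduced substrate affinity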
Target sequence (Q969H0 whole entry, looked up): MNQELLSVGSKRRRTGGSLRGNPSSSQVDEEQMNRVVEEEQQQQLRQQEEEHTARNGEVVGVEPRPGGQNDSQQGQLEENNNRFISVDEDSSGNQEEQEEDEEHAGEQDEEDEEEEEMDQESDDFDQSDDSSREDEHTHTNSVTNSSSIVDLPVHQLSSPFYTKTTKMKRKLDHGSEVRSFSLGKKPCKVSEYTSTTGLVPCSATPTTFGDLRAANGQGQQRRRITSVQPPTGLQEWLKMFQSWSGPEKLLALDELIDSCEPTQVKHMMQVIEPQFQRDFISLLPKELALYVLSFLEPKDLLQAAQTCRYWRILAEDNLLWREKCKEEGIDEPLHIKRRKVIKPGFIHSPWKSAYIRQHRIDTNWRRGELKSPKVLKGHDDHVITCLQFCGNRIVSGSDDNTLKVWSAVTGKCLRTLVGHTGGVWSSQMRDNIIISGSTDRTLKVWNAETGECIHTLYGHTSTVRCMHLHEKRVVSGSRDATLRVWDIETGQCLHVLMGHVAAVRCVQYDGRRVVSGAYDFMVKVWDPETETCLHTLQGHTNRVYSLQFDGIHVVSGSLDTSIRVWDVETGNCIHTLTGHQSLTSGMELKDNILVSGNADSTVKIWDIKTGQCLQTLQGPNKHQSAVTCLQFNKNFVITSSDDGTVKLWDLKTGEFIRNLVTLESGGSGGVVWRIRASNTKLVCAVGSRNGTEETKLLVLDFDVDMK
MITF inh – human MITF inhibition, primary screen; AlphaScreen MITF homodimerization, bead proximity signal; inhibition, % at 2.6 µM; 650,000 compounds, 0.91% hits; AID 1259374; in the data active = inhibition above about 50%;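 also: 0% = vehicle wells with protein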
MITF confirm – confirmation of human MITF inhibitors | shares compounds with MITF inh | AlphaScreen MITF homodimerization, biotin/His-MITF beads | inhibition, % at 2.6 µM | 4,700 compounds, 16% hits;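 active = inhibition above a cutoff derived from the DMSO control wells, cut at about 28% in these data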;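 also: 0% = MITF dimer wells with DMSO only; inhibitors lower the bead chemiluminescence by keeping MITF from dimerizing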
AlphaScreen DR – counter-screen: compounds optically interfering with AlphaScreen; IC50, µM; 480 compounds, 6% hits; AlphaScreen optical interference counterscreen, cell-free; AID 1259373; shares compounds with MITF inh; call rule not given here
AlphaScreen intf2 – optically interferes with AlphaScreen signal; shares compounds with MITF inh; LysRS AlphaScreen counterscreen, signal interference, triplicate; inhibition, % at 2.6 µM; 4,700 compounds, 7.6% hits; AID 1259376;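 active = inhibition above a cutoff derived from the DMSO control wells, cut at about 30% in these data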
Active calls of the source: *.

For c1ccc(-c2ccccc2OCCCN2CCOCC2)cc1 the results were GPR151 activ -1, TEAD-YAP block 3, FBW7 activator 0, MITF inh 91*, MITF confirm 20 and AlphaScreen intf2 20.
CCCOc1ccccc1C(=O)Nc1nnc(SCC)s1 was read as GPR151 activ -2, TEAD-YAP block -4, FBW7 activator 1, MITF inh 67*, MITF confirm 20 and AlphaScreen intf2 12.
For COc1ccc(Br)cc1CN1CCN(S(=O)(=O)c2ccc(F)cc2)CC1 the results were GPR151 activ -1, TEAD-YAP block 9, FBW7 activator 0, MITF inh 59*, MITF confirm 1 and AlphaScreen intf2 11.
Screening Cc1[nH]c2ccc(F)cc2c1CCNC(=O)c1cccc([N+](=O)[O-])c1 returned GPR151 activ 0, TEAD-YAP block -2, FBW7 activator 0 and MITF inh 3.
`COc1cc(/C=N/NC(=O)C(=O)Nc2cccc(C(F)(F)F)c2)ccc1O` gave GPR151 activ 0, TEAD-YAP block 5, FBW7 activator 0 and MITF inh 1.
`COc1ccc(S(=O)(=O)N2CCn3cccc3C2c2ccc(Cl)cc2)cc1OC` (stereo not given) gave GPR151 activ 0, TEAD-YAP block -5, FBW7 activator 0 and MITF inh 20.
Screening CCOC(=O)c1cccc(N=Cc2c(O)[nH]c3ccccc23)c1 returned GPR151 activ 0, TEAD-YAP block -62, FBW7 activator 0 and MITF inh -15.
Screening CCN(CCC(=O)Nc1ccc(F)cc1)Cc1ccccc1 returned GPR151 activ -1, TEAD-YAP block 4, FBW7 activator 0 and MITF inh 4.
`O=C(NCc1cccc(C(F)(F)F)c1)C1CCN(c2ccc(Nc3ccccc3)nn2)CC1` gave GPR151 activ 1, TEAD-YAP block -1, FBW7 activator 0 and MITF inh 1.
`COc1ccc(CCNC(=O)CCn2c(SCC(=O)Nc3ccc(C)cc3)nc3ccccc3c2=O)cc1OC` gave GPR151 activ 0, TEAD-YAP block 4, FBW7 activator 0 and MITF inh 0.
NC(=O)Nc1ccc(C(=O)OCC(=O)c2ccc3c(c2)NC(=O)CO3)cc1 was read as GPR151 activ -1, TEAD-YAP block 8, FBW7 activator 0 and MITF inh 2.
`CCC(C)NC(=O)c1ccccc1NC(=O)CN(c1ccc(F)cc1)S(C)(=O)=O` (stereo not given) gave GPR151 activ 1, TEAD-YAP block 0, FBW7 activator 0 and MITF inh 0.
Screening CCc1ccc(CN2CCN(S(=O)(=O)CC)CC2)cc1 returned GPR151 activ 3, TEAD-YAP block -9, FBW7 activator 0, MITF inh 51*, MITF confirm 25 and AlphaScreen intf2 17.
For COc1ccc2c(c1)C(c1cccs1)=NNC(c1ccncc1)=N2 the results were GPR151 activ 0, TEAD-YAP block 7, FBW7 activator 0 and MITF inh 10.
For COc1ccc(C2C(C(=O)Nc3ccccn3)c3ccccc3C(=O)N2Cc2ccc(F)cc2)cc1 (stereo not given) the results were GPR151 activ 0, TEAD-YAP block -2, FBW7 activator 1 and MITF inh 13.
Cc1cc(NC(=O)C2CCN(C(=O)c3ccc(-n4cccc4)cc3)CC2)no1 was read as GPR151 activ 0, TEAD-YAP block -5, FBW7 activator 0, MITF inh 51*, MITF confirm 47*, AlphaScreen DR >6.5 and AlphaScreen intf2 10.
CCOC(=O)c1c(-c2ccc(-c3ccccc3)cc2)csc1NC(=O)c1ccc2cc(OC)ccc2c1 was read as GPR151 activ 1, TEAD-YAP block 11, FBW7 activator 0 and MITF inh -9.
`O=C(N/N=C/c1ccc(O)cc1O)c1ccc(NC(=O)c2ccccc2Cl)cc1` gave GPR151 activ 0, TEAD-YAP block 15, FBW7 activator -1 and MITF inh 19.
Screening COc1ccc(C)cc1NS(=O)(=O)c1ccc2c(c1)CCC(=O)N2 returned GPR151 activ -1, TEAD-YAP block 3, FBW7 activator 0, MITF inh 73*, MITF confirm 62*, AlphaScreen DR >6.5 and AlphaScreen intf2 -3.
CC1=CC(C)(C)NC(=S)N1c1cc(Cl)cc(Cl)c1 was read as GPR151 activ -1, TEAD-YAP block -4, FBW7 activator 0, MITF inh 58*, MITF confirm 10 and AlphaScreen intf2 18.
For CCN(CC)C(=O)C(=O)NNC(=O)c1cccc(F)c1 the results were GPR151 activ 0, TEAD-YAP block 1, FBW7 activator 0 and MITF inh -5.
Screening Cc1noc(C2CN(C(=O)c3ccc(-n4cccc4)cc3)C2)n1 returned GPR151 activ 0, TEAD-YAP block 3, FBW7 activator 0, MITF inh 55*, MITF confirm 53*, AlphaScreen DR >6.5 and AlphaScreen intf2 9.
For Cc1ccc(S(=O)(=O)N2CCN(Cc3ccccc3Br)CC2)cc1 the results were GPR151 activ -2, TEAD-YAP block 6, FBW7 activator 0, MITF inh 61*, MITF confirm 13 and AlphaScreen intf2 15.
Screening CCOC(=O)/C(CC)=C(\C)NCC(O)c1ccc([N+](=O)[O-])cc1 (stereo not given) returned GPR151 activ 1, TEAD-YAP block 4, FBW7 activator 0 and MITF inh -7.
CC(C)(C)NC(=O)COC(=O)Cc1ccc(Cl)cc1 was read as GPR151 activ 0, TEAD-YAP block -2, FBW7 activator 0, MITF inh 116*, MITF confirm 16 and AlphaScreen intf2 0.
For COc1ccc(C(=O)CNCC2CCCO2)cc1OC (stereo not given) the results were GPR151 activ 0, TEAD-YAP block 2, FBW7 activator 0, MITF inh 69*, MITF confirm -14 and AlphaScreen intf2 1.
`CC(CCn1cccn1)NC(=O)c1cc(COc2ccc3ncccc3c2)on1` (stereo not given) gave GPR151 activ 1, TEAD-YAP block 16, FBW7 activator 0 and MITF inh 10.
COC(=O)CSc1nnc(-c2ccco2)n1Cc1ccco1 was read as GPR151 activ 0, TEAD-YAP block 4, FBW7 activator 0, MITF inh 76*, MITF confirm 58*, AlphaScreen DR >6.5 and AlphaScreen intf2 3.
Screening CCOc1ccc2nc(N=C(NC(C)=O)NC(C)=O)nc(C)c2c1 returned GPR151 activ 0, TEAD-YAP block -56, FBW7 activator 0 and MITF inh -7.
For COc1ccc(Cl)cc1NC(=O)Cn1ccc2c(OC)cccc2c1=O the results were GPR151 activ 0, TEAD-YAP block 0, FBW7 activator 0 and MITF inh -4.
For CCOC(=O)/C=C1\NC(c2ccccc2)=C(c2ccccc2)C1=O the results were GPR151 activ -1, TEAD-YAP block -7, FBW7 activator 0, MITF inh 56*, MITF confirm 8 and AlphaScreen intf2 17.
For CCOc1ccc(N=c2sc(C3=c4ccccc4=NC3=O)c(O)n2-c2ccc(OCC)cc2)cc1 the results were GPR151 activ 3, TEAD-YAP block 0, FBW7 activator 0, MITF inh 113*, MITF confirm 10 and AlphaScreen intf2 18.
